The values below come from the supplement of paper PMC12632987.

First the molecules themselves.
B1: GBRAPL2_85_7421 (protein)
chain: TEKVTIVAHTLEEVVDMSVDVLEALEPKGTVEIEGIVAVPSSELEKALKELPKAAEELKKRLEELAKKRPGLTINAEIRIFNLDTKEFHPKVEKFTVKNE
B2: GBRAPL2_63_7402 (protein)
chain: SAVERVLRTLLEHAVLDLDTAERLEKALESNLSDEELFKTLVEAIKDINPELTEEEAERVARLLIALAEQSEALLVEAVRQLSTLENEEFLALLEALVAA
B3: GBRAPL2_63_7399 (protein)
chain: SAAKKALEALLEHAILDLDTAERLDKALENEKDEEKLRKALVEAILDINPEATEEEAERMADLLLELAKKSEAALKEAVRALSTMDLPEALAFLEALVAA
B4: GBRAPL2_83_7411 (protein)
chain: MKIELDVELTVVIKGDEEEVEKIEDMMVETARELRKLGAAAVVATKEEDGVYTFVLDVLYVGDEEGAKKVIELLKESAEKIKKEFPEAKVTVKVVEKKVL
B5: GBRAPL2_63_7404 (protein)
chain: SSAEKVLKTLLEYATLDLDTAERLEEALESNASEEELREALVEAIKDIRPDLTEEEAERVADLLIELAKQSEELLKEAVRDLDTLENDEFLKRLEELVAA
B6: GBRAPL2_83_7410 (protein)
chain: MEVLLELELTVTYKGNEEDKEKILDMLLEAQDKLRELGATAVVAEKLENGVYTFSLYAIYRGPREGAEKVRKTLEEFAEKIKKEFPEAKVEVKVLEEREL
B7: GBRAPL2_83_7416 (protein)
chain: MKKRVLITHEIEVKSEKVTKEEALDLAGDVAERLREKGIAAVVSVEEEDGVILVEIEALLEDSEEKIKIVEEEVEKLVKRLEELGAEVKLKTEREEEIVP
B8: GBRAPL2_83_7417 (protein)
chain: VKKLKVITHDIEIKSENITEEEALDMAGDVAAELRKHGIKTVVGVERENGVVKVELESIMEDNEEKEKLVHEEVEKLVEELKKKGAEVKVETEEEIVEVE
B9: GBRAPL2_63_7400 (protein)
chain: SAAKKALEALLEHAILDLETAERLEKALEEETDEEKLYEALVEAILDLNPEATREQAEEIADLLIELAKQSEAALKAAVRALSTVPLEEALAFLRAAVAA
B10: GBRAPL2_64_7409 (protein)
chain: PKVHLAIAYEVEEREEDGKKVLVLDATVYVIKDGEITELEAKVVAEQLSETTWLVKLELKKPDGSVIKREEVVEAPWEDVETEMLELVDEAAREAVEEEE
B11: GBRAPL2_93_7422 (protein)
chain: MKVKVTIIRLVNGEVVEEEEREVTVEEAKKLIEELLKEAVANGERVIIEIYDKDTGWTFGDYVENEEQAEKALKRAKEILDDLEKEGKEVEITITIEKKT
B12: GBRAPL2_63_7403 (protein)
chain: SEVEKVLKAILEYATLDLDTAERIDKALESNLSEEELFEVLVETIKDINPELTDEEAEKIAELLIELAKQSEEKLKEAVRKLQTMENEEFIAYLEELVKE
B13: GBRAPL2_63_7392 (protein)
chain: SLLDKVLKLLSRLGPVPLDLAERFEELAEELSDEEELAKAIAEAVQEDNPHIDEERRKILEEAILKALTEDSEIAIKIASAIINGAPMEEIEKLLEELKK
B14: GBRAPL2_63_7393 (protein)
chain: STWARVLRLILEHATIDLETAERLEAALESNASDEELFATLVEALQDIRPELTPEQARDIAAKLARLAERSEALAAEAVRRLDTMSLEEFLAHLDALVAA
B15: GBRAPL2_63_7396 (protein)
chain: MIAKKVLEILLREAILDLETAEELEKALEEEKTEEELRKALVKAILDLNPDLTEEEAEEIVELLLELAKKSEELARKAVRALSTLDNEEAFAFIKKLVAE
B16: GBRAPL2_63_7394 (protein)
chain: SAARKVLEALLEHAIIDLETAERLEKALEEAKSEEELRKTLVEALLDMIPELTEEEAEELADMLIELAKKSEELLKEAILALQTLSKEEALAKLKALVAE
B17: GBRAPL2_85_7420 (protein)
chain: MEKITIVARTLEEAVEMAVDVVEALDPKGEIEVELIVLVPSSELEKAIAELPKAAEELKKKFQELAKKHPGLKINAEIEIFDSDTREFHPDVKKFTVEDK
B18: GBRAPL2_63_7405 (protein)
chain: MTAKKVLEALLRHAILPLDTAERLDEALENEEDEEKLRETLVEAILDIRPELTPEEAEYVAEKLLALAEQSEERLAEAVRALTTLSKEEFLARLDELVAE
B19: GBRAPL2_63_7391 (protein)
chain: SLADKTAALLSRLGAVPLELAEAWEAAAAALTDVAAFAEAAAAAAAAINPRIDAERQAILEEAIRRALTEDDPLAVEIVSAIINNEPDEEIRALWKKLLA
B20: GBRAPL2_83_7414 (protein)
chain: TTIELDLLLEVKLKGDEEEKEELLDLMVEAADRLRELGASAAVAIKEENGVLEVEVHVIAVGDEELVKKVEEKLKEAAEEIKKKFPKAEVKVEVLERKEL
B21: GBRAPL2_85_7419 (protein)
chain: MEKVTIVARSLAEAVDMAVDVVEALEPEGEIEVDLIVLVPSSELEAALAALPAAAAELKARLQELARRHPGLVVRAEVEIFDSDTREFHPDVRRFTVRDE
B22: GBRAPL2_83_7415 (protein)
chain: VERTVLITTEITVRHPDLTEEEALDLAGDVAARLREHGVKTVVGVEERDGVVHIVLESLTPDDPALRAAIDEEVDALVAELRARGAEVEVRREEEVVDVP
B23: GBRAPL2_83_7418 (protein)
chain: VKTIRVITYDIEIKSENITEEEALDMAGDVAEELRKKGVKTVVGVEEENGVVHVTLEAIHEDDEELRKLIDEEVEKLVKELEAKGAEVKVKVEEELEEIE
B24: GBRAPL2_63_7401 (protein)
chain: SSVEKVLKTLLEYAVLDLDTAEKIDKALENNESDEELFKTLVEAIKDIRPDLTEEEAEEIAKLLIELAKKSEELLKEAVRKLDTMENEEFIKYLKELVEK
B25: GBRAPL2_63_7395 (protein)
chain: SAAARVLRALLEHAIVDLETAERIEEALATEKSAEALRETLVAALLDMIPELTEEEARELAAALEALARRSPELLREALRALQTLSLEEARARLAALLAA
B26: GBRAPL2_63_7406 (protein)
chain: SAVRRVLEALLRHAILDLDTAELLDEALETETDEEALYETLVEAILRIRPELTPEEAREVADKLIALAEQSEALLAEAVRDLTTLSKEEFLARLDALVAE
B27: GBRAPL2_63_7397 (protein)
chain: MTAKKVLEIILREAILDLETAEKLEEALKNEKTEEALREALVEAILDMRPDLTEEEAEEIVDLLLELQKKSEELAREGVRALSTLDNEEALAYLKELVAK
B28: GBRAPL2_63_7407 (protein)
chain: MTVRKVLEALLEHAILDLDTAERLEEALENETDEEELFETLVEAILDIRPELTPEEAREVAEKLVELAKQSEELLKEAVRALTTLSKEEFLAYLDELVAK
B29: GBRAPL2_63_7398 (protein)
chain: MLAKKVLEALLENAILPLDLAEELEKALETLKTEEELRETLVKAILELNPELTEEEAEEIVDLLIELAKKSEELLKEGVRALSTLDNETAKEYLKKLVAE
B30: GBRAPL2_64_7408 (protein)
chain: AKVHLAIAYEFKESTENGKKVLKLEATVYVIEDGEITELEAEVTATQLSETTWEVKLVLRQPDGSVLERTEVVTVPYEDVETEMLDLILEAAREAVAARR
B31: GBRAPL2_83_7413 (protein)
chain: MTVRLALELTVTLEGDEEEKEALLDMMVETADELRKLGAAAVVAIEEEDGVLTIVLDVLVVGNKEQVEKVKKKLEEAAKEIKEKFPNAKVEVKVLEEEEL
B32: GBRAPL2_54_7390 (protein)
chain: LVEVELILIVSGELPEEEIERIEELLKEKTEELLKKHSDKIEKILRFEREREDGVVLISVELLVKEEYKEEVIDELIKIAEEIREESGVEIKSVIAESSD

The experiment deals with GABARAPL2, P60520. The experiment in a line: median log2 fold change of GCK-ALFA target abundance (FLAG IP / Myc IP barcode read proportion) (log2 ratio); each designed protein is fused to an ALFA-tag nanobody in HEK293 cells to bring the named protein to FLAG-tagged glucokinase (GCK); Myc marks an untargeted standard; higher = target protein stabilised (more abundant). The note with it: target protein: 3xFLAG-MCP-GCK-ALFA reporter; HEK293 landing pad (RPLP). Put shortly: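 HEK293 landing-pad cells received a recombined binder library fused to the ALFA nanobody and were induced with 2 μg mL^−1 doxycycline, then transfected with a plasmid encoding a FLAG-tagged target and a Myc-tagged standard. Lysates were collected after 48 h for anti-FLAG and anti-Myc immunoprecipitation, and the circular RNA barcodes were reverse transcribed, amplified and sequenced. Target abundance for each binder is the median log2 ratio of FLAG to Myc barcode read proportions. Barcodes had to reach a proportion of at least 10^−7 in both replicates, each binder needed at least 3 barcodes per replicate, a pseudocount of 10^−6 was applied, and the two replicates were pooled.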
Chain of GABARAPL2, P60520 (P60520 whole entry, the tested form may be a part): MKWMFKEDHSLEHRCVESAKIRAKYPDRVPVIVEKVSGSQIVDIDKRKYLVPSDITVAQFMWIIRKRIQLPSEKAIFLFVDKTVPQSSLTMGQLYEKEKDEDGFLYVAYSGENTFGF
B1: the “median log2 fold change” value came to 0.266.
Regarding B2, the “median log2 fold change” value came out at 0.0388.
Regarding B3, the “median log2 fold change” value was -0.0717.
With B4, the “median log2 fold change” value is -0.364.
Consider B5, for which the “median log2 fold change” value was found to be 0.0151.
The same measure for B6: -0.0517; for B7: 0.184.
B8: the “median log2 fold change” value is 0.0338.
Turning to B9, the “median log2 fold change” value is -0.0605.
Regarding B10, the “median log2 fold change” value was -0.0236.
On to B11, for which the “median log2 fold change” value amounted to 0.15.
The same measure for B12: -0.012; for B13: 0.0699.
On to B14, for which the “median log2 fold change” value worked out at 0.216.
For B15, the “median log2 fold change” value worked out at 0.0814.
The result for B16 reads 0.071; that for B17, 0.19; that for B18, -0.247.
Take B19: the “median log2 fold change” value was found to be 0.206.
For B20, the “median log2 fold change” value was 0.119.
For B21, the “median log2 fold change” value was 0.0842.
Regarding B22, the “median log2 fold change” value is -0.00519.
The same measure for B23: 0.388.
B24: the “median log2 fold change” value was 0.131.
As for B25, the “median log2 fold change” value stood at 0.00583.
Regarding B26, the “median log2 fold change” value was -0.0969.
On to B27, for which the “median log2 fold change” value is 0.0233.
For B28, the “median log2 fold change” value is 0.0216.
For B29, the “median log2 fold change” value was 0.0619.
With B30, the “median log2 fold change” value stood at 0.118.
As to B31, the “median log2 fold change” value is -0.417.
Consider B32, for which the “median log2 fold change” value is -0.0228.
